Screens (PubChem)
Sampled rows, rich in hits. Any-hit rate of the full collection: about 6.3%.
Mdm2-MdmX inh: inhibitors of human Mdm2-MdmX association, primary screen, cell-based, luminescence, split luciferase, SaOS-2, uHTS. Protein Mdm4 (Homo sapiens) + E3 ubiquitin-protein ligase Mdm2 (Homo sapiens), …. SaOS-2 split-luciferase Mdm2/MdmX complementation. inhibition, % at 8 µM. 330,000 compounds, 3% hits;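 active = inhibition of at least 50% at 8 µM in the primary screen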
Target sequence (O15151 whole entry, looked up): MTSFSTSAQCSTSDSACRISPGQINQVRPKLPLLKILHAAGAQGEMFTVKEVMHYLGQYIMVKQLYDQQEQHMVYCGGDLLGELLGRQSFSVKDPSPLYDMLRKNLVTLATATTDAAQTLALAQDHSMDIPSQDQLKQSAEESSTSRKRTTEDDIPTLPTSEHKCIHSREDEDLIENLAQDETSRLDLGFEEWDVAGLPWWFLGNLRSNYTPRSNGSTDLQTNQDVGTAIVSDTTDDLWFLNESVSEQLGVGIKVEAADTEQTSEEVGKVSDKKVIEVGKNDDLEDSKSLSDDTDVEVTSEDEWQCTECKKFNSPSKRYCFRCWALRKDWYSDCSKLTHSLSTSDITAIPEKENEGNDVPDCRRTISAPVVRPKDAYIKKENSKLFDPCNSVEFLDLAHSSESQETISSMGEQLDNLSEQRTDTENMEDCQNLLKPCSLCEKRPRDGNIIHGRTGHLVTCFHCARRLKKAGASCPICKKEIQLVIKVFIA
Target sequence (Q00987 whole entry, looked up): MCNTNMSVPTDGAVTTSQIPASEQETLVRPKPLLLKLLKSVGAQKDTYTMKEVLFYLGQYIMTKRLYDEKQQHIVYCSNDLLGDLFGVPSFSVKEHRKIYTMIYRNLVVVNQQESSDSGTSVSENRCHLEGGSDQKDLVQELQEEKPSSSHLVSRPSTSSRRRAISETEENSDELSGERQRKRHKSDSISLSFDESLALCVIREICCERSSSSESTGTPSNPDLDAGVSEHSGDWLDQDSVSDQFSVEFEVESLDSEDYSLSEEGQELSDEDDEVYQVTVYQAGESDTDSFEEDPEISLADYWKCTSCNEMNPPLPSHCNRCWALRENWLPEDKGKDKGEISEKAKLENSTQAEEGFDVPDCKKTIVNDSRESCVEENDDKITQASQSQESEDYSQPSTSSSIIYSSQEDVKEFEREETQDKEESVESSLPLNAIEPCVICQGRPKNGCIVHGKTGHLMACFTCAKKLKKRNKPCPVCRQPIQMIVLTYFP
TIM10 inh: growth inhibitors of isogenic TIM10 control yeast, primary screen, counter-screen for tim10-1 yeast inhibitor project, luminescence, uHTS. inhibition, % at 10 µM. 330,000 compounds, 1.4% hits. S. cerevisiae TIM10 strain growth, BacTiter-Glo luminescence, 24 h;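 active = inhibition of 40% or more at the single tested concentration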;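 also: wild-type TIM10 isogenic control strain grown at permissive 25 °C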
tim23-1 inh: growth inhibitors of tim23-1 mutant yeast, primary screen, luminescence, uHTS | inhibition, % at 20 µM | S. cerevisiae tim23-1 growth, BacTiter-Glo luminescence, 24 h | AID 463212, 2010 | 330,000 compounds, 1.3% hits;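 active = growth inhibition of the mutant yeast at or above 50%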;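 also: temperature-sensitive mutant grown at 25 °C; plate controls were DMSO-treated mutant yeast for no effect and medium wells lacking yeast for full effect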
tim10-1 inh: growth inhibitors of tim10-1 mutant yeast, primary screen, luminescence, uHTS; S. cerevisiae tim10-1 ts strain growth, BacTiter-Glo, 24 h; inhibition, % at 20 µM; 330,000 compounds, 2.2% hits;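 active = inhibition of at least 40%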;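 also: mutant grown at 25 °C; 0% = DMSO wells with yeast and 100% = wells holding no yeast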
MPTP inh: mitochondrial permeability transition pore inhibitors, primary screen, biochemical, isolated mouse mitochondria, absorbance; 360,000 compounds, 1.4% hits; Ca2+ swelling absorbance, 30 min; inhibition, % at 10 µM;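 active = inhibition of 50% or more, scaled per plate between neutral and stimulator controls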;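 also: 0% = DMSO wells given calcium and 100% = 1 mM EGTA wells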
tim10-1 confirm: growth inhibitors of tim10-1 mutant yeast, confirmation, single concentration, luminescence, S. cerevisiae. inhibition, % at 20 µM. AID 463213, 2010. shares compounds with tim10-1 inh. 7,400 compounds, 56% hits. S. cerevisiae tim10-1 ts strain growth, BacTiter-Glo, 24 h;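 active = inhibition of yeast growth at or above a set limit in either of two repeat tests at 20 µM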;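 also: tim10-1 mutant grown at permissive 25 °C to find synthetic lethal compounds; 0% = DMSO yeast wells and 100% = medium wells without yeast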
An asterisk follows results filed as active; x = not tested or not shown.

SMILES	Mdm2-MdmX inh	TIM10 inh	tim23-1 inh	tim10-1 inh	MPTP inh	tim10-1 confirm
COc1ccccc1N1CCN(C(=O)c2ccc(-c3ccccc3)cc2)CC1	-17.8	28.4	31.2	40.7*	0.1	26.9
CCNC(=O)C1(C)CCN(Cc2ccc(C#N)cc2)C1 (stereo unspecified)	x	x	x	x	0.5	x
Cc1ccc(S(=O)(=O)n2nc(OC(=O)C3CCCCC3)cc2N)cc1	11.3	30.2	24.1	42.2*	-2.1	28.0
Cc1nn(Cc2cccc(C(=O)NC34CC5CC(CC(C5)C3)C4)c2)c(C)c1Br	25.1	20.0	26.1	43.4*	3.1	27.7
COc1ccccc1N1CCN(C(=O)CSc2ccccc2)CC1	-27.8	15.1	23.4	30.5	-1.2	x
CCn1cc(Cl)c(C(=O)Nc2ccc(OC)c(OC)c2)n1	-3.4	12.7	12.1	8.0	-0.8	x
COC(=O)c1c(N)[nH]c(C(=O)c2ccccc2)c1-c1ccc(Br)cc1	x	x	x	x	2.3	x
CNc1n[nH]c(-c2ccccc2)n1	x	x	x	x	-0.3	x
O=C(COc1ccc(Cl)cc1Cl)N/N=C/c1ccc[nH]1	-3.2	1.5	32.1	44.2*	-1.4	-1.9
CS(=O)(=O)N1N=C(c2cccs2)CC1c1ccccc1O (stereo unspecified)	17.8	-27.1	-27.0	-29.5	-1.7	x
COC(=O)C[C@H]1CC[C@@H](NC(=O)Nc2ccc(C(F)(F)F)cc2)[C@@H](CO)O1	x	x	x	x	0.3	x
COc1cccc(NC(=O)CN(C)CC(=O)Nc2ccc3c(c2)OCO3)c1	19.3	-9.2	-0.2	-6.9	0.3	x
O=C(/C=C\c1ccc(-c2ccccc2)o1)c1ccccc1	30.8	31.4	45.5	48.3*	7.8	48.2*
CCCCc1cc(=O)oc2cc(OC(C)C(=O)NCc3ccccn3)c(Cl)cc12 (stereo unspecified)	-2.8	5.2	24.4	41.3*	0.3	-36.0
Cc1ccc(S(=O)(=O)/N=C2/NC(=O)/C(=C\c3cc(Br)cc(Br)c3O)S2)cc1	36.1	38.4	36.5	41.8*	-0.4	37.0*
COc1ccc(N2CCN(C(=O)c3ccc(NC(=O)C4=CSCCO4)cc3)CC2)cc1	-7.6	20.0	34.3	42.9*	-1.2	29.0*
CCOc1ccccc1N1C(=O)CC(Sc2n[nH]c(-c3ccccc3)n2)C1=O (stereo unspecified)	12.3	31.6	13.5	53.2*	1.9	53.4*
CCOC(=O)c1oc2nc(C(C)C)c3c(c2c1N)CCC3	-9.9	20.8	37.2	43.1*	0.3	29.4
CCCc1cc(CN(C)C(=O)c2ccc(OC3CCN(C(C)=O)CC3)c(OC)c2)[nH]n1	x	x	x	x	-0.8	x
O=C(Nc1c(Cl)ccc2nsnc12)c1ccc([N+](=O)[O-])o1	39.3	28.1	40.6	51.6*	0.0	33.4*
Cc1ccc(Nc2nc(-c3ccccc3)c(CC(=O)O)s2)cc1	-59.9	18.5	47.5	38.1	-4.1	x
COc1cc(C)c(Br)cc1S(=O)(=O)NCc1cccs1	-4.2	32.3	40.1	40.4*	-0.3	32.0*
CSc1cccc(NC(=S)N2CCC(c3ccccc3)C2)c1 (stereo unspecified)	-34.8	30.6	33.6	47.7*	3.4	28.2
CNC[C@@H]1OCc2ccccc2-c2c(n(C)c3ccccc23)C(=O)N([C@H](C)CO)C[C@H]1C	x	x	x	x	-0.2	x
COc1ccccc1C(=O)NCCN1CCCC1	x	x	x	x	0.0	x
SMILES	Mdm2-MdmX inh	TIM10 inh	tim23-1 inh	tim10-1 inh	MPTP inh	tim10-1 confirm
COc1ccc(CCN2CC(C(=O)NCCc3ncccc3C)CCC2=O)cc1 (stereo unspecified)	x	x	x	x	0.5	x
O=C(CN(CCO)Cc1ccccc1)N1CCN(S(=O)(=O)c2ccccc2)CC1	x	x	x	x	-2.0	x
CCOc1ccc(-n2ccnc(SCC(=O)NCc3cccc(OC)c3)c2=O)cc1	-15.6	10.3	19.8	43.3*	-0.2	10.8
OCC1CCCN(c2nc(CN3CCCCC3)nc3scc(-c4ccccc4)c23)C1 (stereo unspecified)	18.7	17.1	32.1	40.2*	0.1	14.3
Cc1nc2ccccc2c(=O)n1/N=C/c1ccccc1O	-25.5	19.5	26.5	-8.1	0.5	x
O=C(Nc1ccccc1)OC[C@@H]1C=CS(=O)(=O)N1Cc1ccc(Br)cc1	x	x	x	x	8.5	x
Cc1c(C(=O)OC2CCCCC2)sc2nc[nH]c(=O)c12	9.4	19.9	22.8	40.2*	-1.1	13.0
COc1ccc(/C=C/C(=O)c2ccc(OC)cc2OC)c(OC)c1	23.8	-3.2	17.6	2.6	-0.2	x
COc1ccc(-c2cc(C3CC3)nc3sc(C#N)c(N)c23)cc1	42.8	35.2	47.2	44.3*	1.6	56.7*
COc1ccc([C@H]2/C=C\CN(C(=O)[C@H](Cc3ccccc3)NC(=O)OCC3c4ccccc4-c4ccccc43)CC(=O)N2Cc2ccc(F)cc2)cc1	-12.2	4.0	14.3	95.4*	4.5	18.9
COc1ccc(OCC(=O)Nc2ccc(S(=O)(=O)N3CCCCC3)cc2)cc1	-9.2	28.0	43.3	44.9*	-0.2	51.8*
O=C(NC12CC3CC(CC(C3)C1)C2)c1ccc(-c2ccc(Cl)cc2)o1	-17.8	31.2	14.1	26.6	40.7	x
O=c1c2ccccc2nc2ccccn12	-13.1	-13.9	18.2	0.8	-0.4	x
Cc1noc(C)c1S(=O)(=O)NC(=O)C1(C)CCN1C(=O)C1(c2ccc(Cl)cc2)CC1 (stereo unspecified)	x	x	x	x	-0.4	x
CCN(Cc1ccncc1)Cc1c(O)ccc2cc(Br)ccc12	6.2	29.9	29.8	46.3*	-0.2	21.9
O=C(CC(Sc1ccc(Br)cc1)C(=O)O)c1ccc(F)cc1 (stereo unspecified)	-1.2	11.9	29.2	42.0*	0.2	25.4
N#Cc1c(-c2ccccc2)nc(SCc2cccc(Cl)c2)[nH]c1=O	0.4	17.5	33.3	42.1*	6.7	27.1
Cc1ccccc1-c1nc2ccccc2c(=O)n1/N=C/c1ccccc1[N+](=O)[O-]	17.5	10.0	46.4	44.1*	-2.0	31.2
S=c1[nH]nc(C2CCCCC2)n1/N=C/c1ccncc1	47.4	-10.6	-2.7	12.4	1.5	x
O=C(NC(=S)Nc1ncc(Br)cc1Br)c1cncc(Br)c1	6.1	33.6	36.5	40.4*	-0.3	22.0
COC(=O)C(Nc1ccccc1Cl)(c1cc(C)c(O)c(C)c1)C(F)(F)F (stereo unspecified)	21.5	7.7	23.5	5.6	7.4	x
COC(=O)C[C@@H]1C[C@H]2c3cc(N(C)C)ccc3O[C@H]2[C@H](CO)O1	x	x	x	x	-2.0	x
